Data as given in the supplement of paper PMC6555819.

test system: VDR:RXRa (NR concentration 270 nM, RXRa partner concentration 90 nM); assay: PBM binding z-score (relative to random genomic background probes); higher = stronger binding; sequences stand for … in GC…GCGATTGACAGCGTAGAATGAAGG
Experimental: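 Protein-binding microarray (Agilent 4x180K custom design, double-stranded 60-nt probes: 5' GC cap, 34-nt variable region, 24-nt constant primer region; full probe sequence given). Purified or IVT nuclear receptor:RXRα heterodimers (3:1 NR:RXRα, mostly 270:90 nM) or homodimers were incubated for 1 h in PBS with 2% milk and no ligand, then detected with Alexa488 antibodies. Fluorescence from o1-orientation probes (~5 replicates averaged) was converted to z-scores against 500 random hg19 background probes. Variable regions are seed direct-repeat (DR0–DR5) sites, all their single-nucleotide variants and half-site ablations.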

| Sequence | PBM binding z-score |
| --- | --- |
| CCTGCTAGGTAATGGTCAGCTAATCTACAGTATG | -0.407 |
| CCGACTAGGGCAAGGTTACCATAACGCACAGCCA | 0.178 |
| ATAGACAGGTGATGAAGGTAACTCAGGCTATCAT | 0.166 |
| CGAACTAGGTCATTGACAGGACATTGAATAGTAA | 3.1 |
| CCTACTGGGCCATTCTGAGGTCATTGATCATATG | 3.7 |
| GTACCAAGGTGAATAGGTCGCTGATGAGTAGGCG | 0.351 |
| GGAACGAGGGCATTGGAGTTGATAGCATGGCGAT | 2.6 |
| ATATGTAGGTTATCCGGTCATTCAGTTTGCGCAT | 2.65 |
| TCGAGTAGGTTACCAATGGGGCATTCAGCTTTCT | 0.0745 |
| TTACCAAGGTGAAAGCTCGTTGATGCACGCCTTG | -0.288 |
| ACTAGCAGGCCACGTTTGGGTCACTCAAACAAAG | 0.312 |
| CAACCTAGGTCAGGGCCAGTATAGGAGGAACGTT | 0.746 |
| GCTTGCGGGTCAAAGGTTATAGCATGAATAGAAT | 5.03 |
| CTCGAAGGGTCGGTTGAGGTGAGTATACGGATAA | 1.25 |
| AGAACGAGGGCAATGAGCTGATAGCACGGGTGGC | -0.0572 |
| TCTCGGAGGACACGAAAGTCAGAGCTTTCCAGAG | -0.402 |
| TATACAGGGTCAAATGCCAGAGTACGAATGTCGA | 4.82 |
| ATCTCTAGCTAAAGTTCAGTGAAAGATCGATAGA | 1.49 |
| AGAATGAGGCTAAGATCAGGGAAACAGAATACAT | -0.231 |
| TCTATTGGTTGATTAGGGCAACCGAAACAGCGGA | 0.547 |

| Sequence | PBM binding z-score |
| --- | --- |
| AATCCAGGGTCACTAGGCCAGAGTAGGTACGAAT | 4.31 |
| TCTGCTAGGTCAACGATCGTCAGCTAATCTGCTA | 1.03 |
| CCTTACGGTTCACTCCAGGTTATAGCATCGGAGT | 3.4 |
| CCGACTGGGGCAGACAGGTTACCATACCATCCGG | -0.343 |
| TCTTGTAGGTCAACAGGAGGTTAAGAAAGATCGA | 3.79 |
| TCATATAGGTAATACAGGTGACAGTCGGCATCTA | 0.922 |
| ATCTCTAGGTCAAGTTCAGTGAAAGATCGATAGA | 3.65 |
| AGAACGAGGGCAATGATTTGATAGCACGGGTGGC | 0.334 |
| CGTCCAAGGTCAGCAGGTCAGTTAAAGCGACGTG | 4.23 |
| TCATATAGGTAAACACGTGAAAGTCCGTAAGTTA | 0.885 |
| AGAACGAGAGCAATGAGTTGATAGCACGGGTGGC | 1.96 |
| TCTGCTAGGTCAACGATGGTCAGCTGATCTGCTA | 1.73 |
| CCGACTGGGGCAAAGGCTACCATACTCAGTACGA | -0.358 |
| CAAACTAGGTCAAAGGTCAAATTCGAGCCAACCA | 6.75 |
| CCTTACGGGTCACTGCAGGTTATAGCATCGGAGT | 4.19 |
| CAAACTATGTCACGAAAGGTCAAAGTCGAATGAC | 5.07 |
| GGAACGCGGGCAAGTTGATAGCAGAGTTTGATGG | -0.834 |
| ACAGACAGGTGAGAGAAGGTAACTCAGCTGGACG | -0.382 |
| ATACCAAGGTGATCGTGAGGTAGTTGATACTAAC | -0.169 |
| TAGCCTAGGTCAGATCGGGCCAGCATACGCTATA | 0.584 |
